Results published in PubChem BioAssay (NCI).
About 83,000 compounds went through this panel and 20% of them were active in at least one assay; those are over-represented in the sample as a whole.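 Results are percent growth after 48 hours of single-concentration exposure. 100 means growth as in untreated cells, lower positive values show inhibition; negative values down to -100 show cell death.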 Calls of active or inactive are those of the source. How the source made its calls: active means growth percent below 10; inactive means the rest.

Key:
Assay in all cases: NCI-60 one-dose screen, 48 h (100 = growth as untreated, 0 = no growth, -100 = all killed)
Conditions in all cases: 10 µM unless noted
[1] = tested on: NCI-H23 lung
[2] = tested on: NCI-H226 lung
[3] = tested on: NCI-H322M lung
[4] = tested on: HOP-62 NSCLC
[5] = tested on: NCI-H460 lung
[6] = tested on: HOP-92 NSCLC
[7] = tested on: NCI-H522 lung
[8] = tested on: A549/ATCC NSCLC
[9] = tested on: 786-0 renal
[10] = tested on: COLO 205 colon
[11] = tested on: DU-145 prostate
[12] = tested on: K-562 leukemia
[13] = tested on: MALME-3M melanoma
[14] = tested on: MDA-MB-231 breast
[15] = tested on: RXF 393 renal
[16] = tested on: SF-268 CNS
[17] = tested on: SF-295 CNS
[18] = tested on: SF-539 CNS
[19] = tested on: UACC-257 melanoma
[20] = tested on: M14 melanoma

Measured: growth

C=CCc1c2c(c(OC)c3ccoc13)C(=O)/C(=C/c1ccccc1OC)O2
inactive: [1] 19.7% | [2] 72.8% | [3] 65.9% | [4] 80% | [5] 31.3% | [6] 58.8% | [7] 48.5% | [8] 60.2% | [9] 94.1% | [10] 104% | [11] 35% | [12] 49.5% | [13] 88.8% | [14] 50.9% | [15] 24.8% | [16] 60.4% | [17] 60.1% | [18] 94.7% | [19] 63.7% | [20] 64.2%

COc1cc2c(c(OC)c1OC)CCC(c1cccc(C(=O)Nc3cccc(Br)c3)c1)O2 (stereo not given)
inactive: [1] 77.5% | [2] 69.9% | [3] 50.9% | [4] 96.8% | [5] 70.5% | [7] 48.8% | [8] 64.5% | [9] 81% | [10] 88.3% | [11] 85.1% | [12] 52.1% | [13] 102% | [14] 17.6% | [15] 78.6% | [16] 67.1% | [17] 64.5% | [18] 99.4% | [19] 74.1% | [20] 73.9%
active: [6] 6.24%

C/C(=N/O)c1ccc(F)cc1
inactive: [1] 84% | [2] 91.5% | [3] 111% | [4] 92.8% | [5] 36.6% | [6] 109% | [7] 55.4% | [8] 103% | [9] 107% | [10] 90.6% | [12] 92.7% | [13] 130% | [14] 88% | [15] 64.1% | [16] 102% | [17] 75% | [18] 119% | [19] 95.3% | [20] 94.9%
active: [11] 5.59%

CCCCC(=O)c1ccco1
inactive: [1] 89.2% | [2] 95.1% | [3] 105% | [4] 88.7% | [5] 106% | [6] 99.9% | [7] 92.2% | [8] 97.9% | [9] 97.5% | [10] 104% | [11] 98.6% | [12] 104% | [13] 103% | [14] 98.7% | [15] 97.6% | [16] 96% | [17] 101% | [18] 99.5% | [19] 105% | [20] 90.6%

CCN(CC)c1ccc(/C=C/C(=O)c2ccc(Nc3nc(Nc4ccccc4)nc(Nc4ccccc4)n3)cc2)cc1
active: [17] 1.72%
inactive: [1] 62.5% | [2] 63.8% | [3] 62.4% | [4] 50.8% | [5] 24.8% | [6] 24.2% | [7] 46.8% | [8] 37.6% | [9] 61.8% | [10] 27.9% | [11] 51.6% | [12] 22.5% | [13] 43.2% | [14] 52.8% | [15] 10.6% | [16] 62.1% | [18] 61.2% | [19] 73.1% | [20] 54.1%

C=C1C(=O)O[C@H]2[C@H]1CC/C(COC(=O)CSCCSCC(=O)OC/C1=C/CC[C@@]3(C)O[C@H]3[C@H]3OC(=O)C(=C)[C@@H]3CC1)=C\CC[C@@]1(C)O[C@@H]21
inactive: [1] 40.6% | [3] 77.2% | [4] 81.2% | [5] 22.1% | [8] 69.5% | [11] 32.3% | [16] 16.7% | [17] 67.2% | [19] 49.9%
active: [2] 8.95% | [6] -0.141% | [7] -76.2% | [9] -24.2% | [10] -37.7% | [12] 1.81% | [13] -8.71% | [14] -37.2% | [15] -85.1% | [18] 1.67% | [20] 3.06%

Cn1c(=O)c2[nH]c(N/N=C/c3ccccc3Br)nc2n(C)c1=O
inactive: [1] 107% | [2] 110% | [3] 95.5% | [4] 112% | [5] 110% | [6] 104% | [7] 89.7% | [8] 101% | [9] 96.9% | [10] 137% | [11] 104% | [12] 87.9% | [13] 107% | [14] 97.8% | [15] 121% | [16] 104% | [17] 92.2% | [18] 113% | [19] 117% | [20] 99.9%

Nc1ncnc2c1N=C(c1ccc3c(c1)OCO3)CC(c1cccc(Nc3ccnc4cc(Cl)ccc34)c1)N2 (stereo not given)
active: [12] 2.1%
inactive: [1] 49.8% | [2] 69.8% | [3] 76.2% | [4] 64% | [5] 59.8% | [6] 26.6% | [7] 58% | [8] 67.2% | [9] 55.1% | [10] 82.7% | [11] 63.1% | [13] 97.3% | [14] 70.1% | [15] 72.2% | [16] 69.3% | [17] 46.6% | [18] 86.3% | [19] 59.3% | [20] 57.3%

COCCNC(=O)c1ccc(-c2nc3ccc4[nH]ncc4c3c3c2CCCC3)cc1
inactive: [1] 43.5% | [2] 50.7% | [3] 29.1% | [4] 40.1% | [5] 27.1% | [6] 56.8% | [7] 30.6% | [8] 30.4% | [9] 31.7% | [10] 27.7% | [11] 41.3% | [12] 24.9% | [13] 30.5% | [14] 50.4% | [15] 11.8% | [16] 32.4% | [17] 32.5% | [18] 12.2% | [19] 71.2% | [20] 35.1%

CCCNC(=O)Oc1ccc(/C(=C(/C)Cc2ccc(OC)cc2)c2ccc(OCCCN(C)C)cc2)cc1
inactive: [1] 82.4% | [2] 94.7% | [3] 88.3% | [4] 101% | [5] 73.3% | [6] 51.7% | [7] 78.5% | [8] 77.6% | [9] 92% | [10] 71.6% | [11] 94.9% | [12] 15.3% | [13] 82.9% | [14] 89.9% | [15] 74.7% | [16] 84% | [17] 88.2% | [18] 97.8% | [19] 99.2% | [20] 71.8%

C=C1C(=O)O[C@H]2[C@H]1CC/C(COC(=O)CCSCCC(=O)OC/C1=C/CC[C@@]3(C)O[C@H]3[C@H]3OC(=O)C(=C)[C@@H]3CC1)=C\CC[C@@]1(C)O[C@@H]21
active: [1] 9.21% | [2] -39.5% | [5] 9.87% | [6] -50.2% | [7] -75.8% | [9] -21.9% | [10] -72.3% | [12] 2.89% | [13] -13.7% | [14] -52.1% | [15] -95.3% | [18] -15.1% | [19] -13.7% | [20] -12%
inactive: [3] 80.5% | [4] 86.9% | [8] 71.1% | [11] 20.1% | [16] 24.2% | [17] 62.7%

O=C(Cc1ccccc1)Nc1nc(O)c(/C=C2\C(=O)C=Cc3ccccc32)s1
inactive: [1] 90.7% | [2] 100% | [3] 98.2% | [4] 107% | [5] 99.4% | [6] 85.2% | [7] 90.5% | [8] 101% | [9] 102% | [10] 111% | [11] 104% | [12] 100% | [13] 106% | [14] 98.1% | [15] 111% | [16] 99.2% | [17] 103% | [18] 102% | [19] 106% | [20] 89.7%

COc1ccc(-c2nn(-c3ccccc3)cc2/C=C2/SC(=S)N(C)C2=O)cc1
active: [9] 1.33%
inactive: [1] 94.5% | [2] 55.1% | [3] 60.8% | [4] 25.3% | [5] 11.2% | [6] 74.7% | [7] 91.2% | [8] 36.8% | [10] 64.4% | [11] 90.7% | [12] 56.9% | [13] 88.4% | [14] 63% | [15] 96.5% | [16] 99.2% | [17] 51.4% | [18] 70.3% | [19] 29.4% | [20] 97.3%

Brc1c2c(c(Br)c3ccccc13)CCCC2
inactive: [1] 97.7% | [2] 85.8% | [3] 99.6% | [4] 84% | [5] 111% | [6] 80.9% | [7] 75.5% | [8] 79.7% | [9] 102% | [10] 102% | [11] 110% | [12] 94.7% | [13] 108% | [14] 91% | [15] 101% | [16] 104% | [17] 101% | [18] 102% | [19] 89.8% | [20] 99.1%

CCOC(=O)CNP(=O)(OC[C@@H](Cc1ccccc1)NC(=O)c1cc2ccccc2s1)Oc1ccccc1 (stereo not given in full)
inactive: [1] 81.1% | [2] 93.2% | [3] 93.3% | [4] 85.3% | [5] 72.7% | [6] 69.3% | [7] 71.7% | [8] 64.8% | [9] 89.7% | [10] 87.2% | [11] 88.8% | [12] 19.4% | [13] 69.3% | [14] 77% | [15] 84.4% | [16] 85.6% | [17] 88.5% | [18] 78.9% | [19] 81.2% | [20] 59.6%
